Reference: PubChem BioAssay
Activity calls are given as the source filed them. Unless noted, how the calls were made is not given here.

What was measured:
[1] = compound effects on lung adenocarcinoma cell viability – A549, calcein-AM fluorescence, 48 h, basal, profiling panel (AID 1162); conditions: higher = more signal; further: test concentration not given here
[2] = compound effects on differentiated 3T3-L1 adipocyte viability – cell-based, 3T3-L1 adipocytes, calcein-AM fluorescence, 48 h, basal, profiling panel (AID 1163); conditions: 3T3-L1 adipocytes viability, higher = more signal; further: test concentration not given here
[3] = compound effects on hepatocellular carcinoma cell viability – HepG2, calcein-AM fluorescence, 48 h, basal, profiling panel (AID 1164); conditions: higher = more signal; further: test concentration not given here
[4] = compound effects on multiple myeloma cell viability – MM1S, calcein-AM fluorescence, 48 h, basal, profiling panel (AID 1165); conditions: higher = more signal; further: test concentration not given here
[5] = calcein-AM signal in unstimulated myeloma cells – cell-based, calcein-AM fluorescence, 48 h, PK04 Diversity Set, profiling panel (AID 1166); conditions: RPMI8226 myeloma viability, higher = more signal;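 further: cells grown under basal conditions without added stimulus; test concentration not given here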
[6] = JC-1 mitochondrial signal, unstimulated HepG2 cells – cell-based, JC-1 fluorescence, 24 h, 100 nL compound, profiling panel (AID 1167); conditions: HepG2 mitochondrial potential, higher = more signal; further: test concentration not given here
[7] = JC-1 mitochondrial signal, unstimulated adipocytes – cell-based, JC-1 fluorescence, 3T3-L1 adipocytes, 24 h, 100 nL compound, profiling panel (AID 1168); conditions: JC-1 mitochondrial fluorescence, higher = more signal, called active from +8 up or from −8 down; further: test concentration not given here
[8] = JC-1 mitochondrial signal, unstimulated myeloma cells – cell-based, JC-1 fluorescence, RPMI8226, 24 h, 100 nL compound, profiling panel (AID 1169); conditions: JC-1 mitochondrial potential fluorescence, higher = more signal; further: test concentration not given here
[9] = JC-1 mitochondrial signal, unstimulated MM1S myeloma – cell-based, JC-1 fluorescence, 24 h, 100 nL compound, profiling panel (AID 1170); conditions: MM1S mitochondrial potential, higher = more signal; further: test concentration not given here
[10] = resazurin metabolic signal in A549 cells – cell-based, resazurin fluorescence, 24 h, PK04 Diversity Set, profiling panel (AID 1171); conditions: A549 viability, higher = more signal, called active from +8 up or from −8 down; further: test concentration not given here
[11] = resazurin metabolic signal in HepG2 cells – cell-based, resazurin fluorescence, 24 h, PK04 Diversity Set, profiling panel (AID 1172); conditions: HepG2 viability, higher = more signal; further: test concentration not given here
[12] = budding yeast growth changes without added modifier – OD600, strain BY4716, 24 h, basal condition, primary screen (AID 1173); conditions: S. cerevisiae BY4716 growth, OD600, 24 h; higher = more signal, called active from +8 up or from −8 down
[13] = viability profiling in MM1S myeloma cells – cell-based, resazurin fluorescence, basal, 24 h, PK04 Diversity Set, profiling panel (AID 1174); conditions: higher = more signal, called active from +8 up or from −8 down; further: test concentration not given here
[14] = target: Dihydroorotate dehydrogenase (quinone), mitochondrial (Plasmodium falciparum (isolate 3D7)) (UniProt Q08210); assay: inhibition of P. falciparum DHODH – biochemical, C-terminal His tag, absorbance 600 nm, primary screen (AID 1175); conditions: PfDHODH enzyme, DCIP absorbance 600 nm; higher = more signal, called active from +8 up or from −8 down;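 further: recombinant parasite enzyme with a five histidine tag at its C terminus; test concentration not given here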
[15] = inhibition of PAO1 biofilm formation – strain PAO1, LB-PBS medium, absorbance 600 nm, primary screen (AID 1176); further: test concentration not given here; conditions: P. aeruginosa PAO1 growth/biofilm, A600, 12 h; higher = more signal
[16] = growth modulation of vineyard yeast isolate – strain RM11-1a, OD600, basal, 24 h, primary screen (AID 1177);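 further: cultures grown under basal conditions with no added stressor; test concentration not given here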; conditions: S. cerevisiae RM11-1a growth, OD600, 24 h; higher = more signal, called active from +8 up or from −8 down
[17] = growth of efflux-deficient E. coli DRC39 – strain DRC39, OD650, 24 h, E. coli filamentation inducers, primary screen (AID 1178);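 further: growth measured as culture turbidity by optical density at 650 nm; test concentration not given here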; conditions: E. coli DRC39 acrAB, higher = more signal, called active from +8 up or from −8 down
[18] = growth of efflux-deficient E. coli DRC39 – strain DRC39, OD650, 48 h, E. coli filamentation inducers, primary screen (AID 1179);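 further: screen aims at cell division blockers that make cells filament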; conditions: E. coli DRC39 delta-acrAB growth, higher = more signal, called active from +8 up or from −8 down
[19] = viability profiling in RPMI8226 myeloma cells – cell-based, resazurin fluorescence, basal, 24 h, PK04 Diversity Set, profiling panel (AID 1180); conditions: higher = more signal;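 further: RPMI8826 multiple myeloma cell line at 5000 cells per well; test concentration not given here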
[20] = target: E3 ubiquitin-protein ligase XIAP (Homo sapiens) (UniProt P98170); assay: small molecules binding XIAP protein – biophysical, small-molecule microarray, fluorescence 635 nm, primary screen (AID 1181); conditions: higher = more signal;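 further: score merges 667 nm emission and signal to noise over triplicate slides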
Sequence of E3 ubiquitin-protein ligase XIAP (Homo sapiens) (P98170 whole entry, looked up): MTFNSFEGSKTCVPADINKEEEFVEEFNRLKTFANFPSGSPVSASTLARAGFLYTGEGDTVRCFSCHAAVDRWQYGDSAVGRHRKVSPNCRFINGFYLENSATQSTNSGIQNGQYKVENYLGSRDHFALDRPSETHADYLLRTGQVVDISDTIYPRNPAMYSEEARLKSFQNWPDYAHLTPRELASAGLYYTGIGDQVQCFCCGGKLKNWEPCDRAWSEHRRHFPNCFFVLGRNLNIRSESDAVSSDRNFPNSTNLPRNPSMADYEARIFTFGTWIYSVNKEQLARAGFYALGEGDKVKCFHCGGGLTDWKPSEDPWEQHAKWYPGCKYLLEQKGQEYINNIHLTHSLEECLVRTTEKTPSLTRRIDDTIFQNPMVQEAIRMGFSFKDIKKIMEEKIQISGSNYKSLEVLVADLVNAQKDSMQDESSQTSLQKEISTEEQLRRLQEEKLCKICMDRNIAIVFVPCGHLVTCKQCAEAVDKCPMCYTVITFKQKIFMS

Sequence of Dihydroorotate dehydrogenase (quinone), mitochondrial (Plasmodium falciparum (isolate 3D7)) (Q08210 whole entry, looked up): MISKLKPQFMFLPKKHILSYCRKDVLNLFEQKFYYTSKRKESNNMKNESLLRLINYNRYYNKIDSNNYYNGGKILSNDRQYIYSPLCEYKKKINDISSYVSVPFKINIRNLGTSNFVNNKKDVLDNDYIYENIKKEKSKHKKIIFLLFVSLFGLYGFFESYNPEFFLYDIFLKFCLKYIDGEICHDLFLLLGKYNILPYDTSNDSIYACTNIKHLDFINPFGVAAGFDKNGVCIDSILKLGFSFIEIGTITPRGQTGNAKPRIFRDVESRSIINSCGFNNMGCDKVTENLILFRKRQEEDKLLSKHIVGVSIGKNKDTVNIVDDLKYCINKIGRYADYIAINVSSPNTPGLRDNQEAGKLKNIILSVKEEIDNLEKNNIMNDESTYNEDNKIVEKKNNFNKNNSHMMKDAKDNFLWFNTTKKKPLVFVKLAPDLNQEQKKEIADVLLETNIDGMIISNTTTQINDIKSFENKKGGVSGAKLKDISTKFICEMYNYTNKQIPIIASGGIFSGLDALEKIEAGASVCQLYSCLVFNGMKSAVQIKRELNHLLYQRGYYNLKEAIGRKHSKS

Compound | z-score [1] | z-score [2] | z-score [3] | z-score [4] | z-score [5] | z-score [6] | z-score [7] | z-score [8] | z-score [9] | z-score [10] | z-score [11] | z-score [12] | z-score [13] | composite z-score [14] | z-score [15] | z-score [16] | z-score [17] | z-score [18] | z-score [19] | composite z-score [20]
CCOC(=O)C1=CC[C@@H](c2ccccc2)N(S(=O)(=O)c2ccc(C)cc2)[C@@H]1C#N | 0.25 | -0.415 | 0.278 | -3.21 | -2.77 | 0.43 | 0.726 (inactive) | -0.791 | -2.41 | 0.433 (inactive) | 0.794 | -1.95 (inactive) | -1.43 (inactive) | -1.21 (inactive) | -0.088 (inactive) | 0.455 (inactive) | -0.337 (inactive) | 0.831 (inactive) | -1.57 | -0.207
COc1ccc(CCNC(=O)[C@@H]2c3ccccc3C(=O)N(Cc3cc(F)cc(C(F)(F)F)c3)[C@H]2c2ccc(CO)cc2)cc1 | 2.41 | 1.33 | 0.492 | -0.696 | 0.36 | 1.98 | 0.17 (inactive) | -0.455 | 0.558 | 1.3 (inactive) | -0.162 | -0.314 (inactive) | 0.821 (inactive) | -0.179 (inactive) | -0.121 (inactive) | -0.209 (inactive) | 0.746 (inactive) | 0.387 (inactive) | 1.16 | -0.0835
C=C(COC)/C(=C/C[C@@H](OC(=O)c1ccncc1)c1ccccc1OCCO)c1cnc2ccccc2c1 | 0.746 | 0.317 | -0.316 | -3.18 | -0.986 | 2.78 | -1.16 (inactive) | -0.527 | 1.61 | 0.268 (inactive) | -0.567 | -0.0618 (inactive) | 0.028 (inactive) | -3.66 (inactive) | -0.66 (inactive) | 0.0519 (inactive) | 0.825 (inactive) | 0.359 (inactive) | 0.0353 | 0.166
COc1cc(CO)cc(I)c1O[C@H]1C=C(C(=O)NCCO)C[C@@H](N(CCN2CCOCC2)C(=O)C2CCCO2)[C@@H]1O (stereo not given in full) | 1.51 | -0.786 | 0.315 | 0.605 | -0.984 | 1.68 | -0.526 (inactive) | 0.385 | -0.1 | -0.0953 (inactive) | 0.687 | -0.371 (inactive) | -0.202 (inactive) | 0.826 (inactive) | -0.365 (inactive) | 0.772 (inactive) | 2.09 (inactive) | 1.21 (inactive) | 0.716 | -0.117
COC(=O)[C@@]1(Cc2ccc(OC)cc2)[C@@H]2[C@@H](CC(=O)[C@H]2CC(=O)C(=O)N(C)C)CN1C(=O)c1ccccc1 | -1.45 | -0.18 | -0.923 | -2.24 | -4.62 | 1.1 | -0.169 (inactive) | -0.735 | -2.16 | -2.28 (inactive) | -0.54 | 1.05 (inactive) | -2.89 (inactive) | -0.284 (inactive) | 1.02 (inactive) | 0.415 (inactive) | 0.243 (inactive) | 0.358 (inactive) | -4.19 | 0.489
O=C1OC[C@@H](c2ccccc2)n2cc(/C=C/c3ccccc3)cc21 | -0.235 | 1.75 | -0.202 | -0.472 | -0.597 | -0.564 | 0.156 (inactive) | -0.161 | -0.735 | 0.229 (inactive) | -0.295 | -2.5 (inactive) | 0.539 (inactive) | -2.31 (inactive) | -0.353 (inactive) | 0.561 (inactive) | -0.0891 (inactive) | -0.733 (inactive) | -0.302 | -0.286
COCCCNC(=O)[C@]1(Cc2ccccc2CN=[N+]=[N-])N=C(c2ccc(OCCCO)cc2)O[C@@H]1c1ccccc1N=[N+]=[N-] | -0.532 | -0.541 | -0.576 | -2.96 | -3.93 | 1.27 | 1.16 (inactive) | -1.12 | -2.77 | -2.12 (inactive) | -1.99 | 0.234 (inactive) | -4.37 (inactive) | 0.553 (inactive) | 1.24 (inactive) | 0.995 (inactive) | 0.703 (inactive) | 0.692 (inactive) | -3.63 | 0.43
COC(=O)C(CC#Cc1ccc2c(c1)[C@]1(C(=O)N2)[C@H](C(=O)NC[C@H](O)c2ccccc2)[C@H]2C(=O)O[C@H](c3ccccc3)[C@H](c3ccccc3)N2[C@@H]1c1ccc(O)cc1)C(=O)OC | -0.244 | -1.56 | -0.0776 | -1.46 | -1.97 | -2.14 | -1.75 (inactive) | -0.933 | -0.492 | 0.489 (inactive) | 0.155 | 0.455 (inactive) | 0.515 (inactive) | -5.06 (inactive) | 1.05 (inactive) | 0.518 (inactive) | -0.196 (inactive) | -0.556 (inactive) | -0.464 | 0.076
COC(=O)[C@]1(Cc2ccccc2CN=[N+]=[N-])N=C(c2ccc(OCCCO)cc2)O[C@@H]1c1ccccc1N=[N+]=[N-] | -3.25 | -0.028 | -5.51 | -3.55 | -4 | 1.52 | -0.387 (inactive) | -1.06 | -2.47 | -2.73 (inactive) | -2 | 1.09 (inactive) | -4.02 (inactive) | -0.123 (inactive) | 1.06 (inactive) | 1.77 (inactive) | 1.74 (inactive) | 0.918 (inactive) | -6.89 | -0.188
C=C[C@H](OC)[C@@H](O)c1ccc(OC)c(O)c1 | -0.107 | -0.678 | 1.69 | -0.166 | -0.991 | 1.26 | 0.503 (inactive) | 0.5 | 0.443 | -0.112 (inactive) | 0.0143 | -0.506 (inactive) | 0.546 (inactive) | 0.255 (inactive) | 0.65 (inactive) | -0.0878 (inactive) | 0.37 (inactive) | 0.905 (inactive) | 0.252 | -0.289
O=C(c1ccccc1)N1Cc2ccccc2C[C@@]2(N=C(c3ccc(OCCCO)cc3)O[C@H]2c2ccccc2)C1=O | -1.12 | 0.862 | -1.18 | -3.31 | -4.05 | -1.68 | 0.471 (inactive) | -1.25 | -2.14 | -2.63 (inactive) | -1.51 | 0.728 (inactive) | -3.22 (inactive) | 0.23 (inactive) | 1.49 (inactive) | 1.39 (inactive) | 0.0557 (inactive) | -0.469 (inactive) | -3.73 | 0.0797
C=C(COC)C(=O)CC[C@H](OC(C)=O)c1ccc(CO)o1 | 0.0053 | 0.972 | -0.582 | 0.657 | 1.76 | 0.378 | -0.587 (inactive) | -0.563 | -0.434 | 0.642 (inactive) | 0.815 | -0.111 (inactive) | 0.324 (inactive) | -1.28 (inactive) | -0.517 (inactive) | -1.28 (inactive) | 0.581 (inactive) | 0.117 (inactive) | 0.875 | 0.194
CCOC(=O)C1=CCC(c2cccn2C(=O)OC(C)(C)C)N(S(=O)(=O)c2ccc(C)cc2)C1 (stereo not given) | -0.982 | -0.838 | -0.168 | -3.2 | -3.67 | 2.22 | 0.066 (inactive) | -1.11 | -2.93 | -0.373 (inactive) | 0.573 | -0.902 (inactive) | -0.926 (inactive) | 0.068 (inactive) | -0.144 (inactive) | 0.824 (inactive) | -0.484 (inactive) | 0.605 (inactive) | -0.538 | 0.177
CC1(C)OB(/C=C\CC(OC(=O)c2ccncc2)c2ccccc2)OC1(C)C (stereo not given) | -0.0116 | 0.282 | -0.691 | -0.475 | -1.45 | -1.27 | -0.928 (inactive) | -0.194 | 0.343 | 0.0383 (inactive) | -0.159 | -1.17 (inactive) | 0.217 (inactive) | -0.413 (inactive) | -0.159 (inactive) | -0.786 (inactive) | 0.0147 (inactive) | -0.465 (inactive) | 0.143 | 0.0487
COCCOC(=O)N1C(=O)[C@@]2(c3cc(C#CC4(O)CCCCCC4)ccc31)[C@H](C(N)=O)[C@H]1C(=O)O[C@H](c3ccccc3)[C@H](c3ccccc3)N1[C@@H]2c1ccc(OCCO)cc1 | -0.502 | -0.0582 | -1.71 | -2.99 | -4.26 | -1.97 | -0.69 (inactive) | -1.29 | -1.7 | -1.54 (inactive) | -0.905 | 0.842 (inactive) | -3.72 (inactive) | 0.42 (inactive) | 2.53 (inactive) | 2.58 (inactive) | 0.141 (inactive) | 0.282 (inactive) | -3.3 | 0.128
C=CCOC(=O)[C@H]1[C@@H]2C(=O)O[C@@H](c3ccccc3)[C@@H](c3ccccc3)N2[C@@H](c2ccc(OCCOC(=O)[C@@H]3C[C@@H]4C(=O)N[C@@H](Cc5ccccc5)C(=O)N4[C@@H]3c3ccc(O)cc3)cc2)[C@]12C(=O)Nc1ccc(I)cc12 | -1.29 | -0.28 | 0.561 | -0.325 | -0.561 | -2.14 | 0.687 (inactive) | -0.398 | -1.03 | -0.454 (inactive) | -0.654 | 2.3 (inactive) | -1.06 (inactive) | 0.684 (inactive) | 2.75 (inactive) | 2.92 (inactive) | -0.588 (inactive) | -0.508 (inactive) | -0.721 | 0.349
